# Compound activity: PubChem, The Scripps Research Institute Molecular Screening Center
# MBD2 DNA inh: inhibitors of human MBD2 binding to methylated oligonucleotide. Q9UBB5. inhibition, % at 4.4 µM. hit rate 0.31% among 370,000. TR-FRET. AID 686964; in the data active means inhibition above about 13%
# Rin1 Abl inh: inhibitors of human Rin1-Abl protein interaction. P00519+Q13671. TR-FRET Rin1/Abl binding, biochemical. inhibition, % at 7.35 µM. hit rate 0.4% among 360,000. AID 588664; in the data active means inhibition above about 5%, passing the limit was not always enough
# UHRF1 MBD2 ctr: human UHRF1 methylated DNA binding inhibitors | UHRF1 binding to methylated oligo, TR-FRET | Q96T88 | AID 687016 | hit rate 0.75% among 370,000 | inhibition, % at 4.4 µM; in the data active means inhibition above about 21%;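 further: UHRF1 SRA domain binding a hemimethylated CpG hairpin DNA probe; 0% = median of test compound wells and 100% = reference inhibitor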
# TCR CD3 inh: blocks the human TCR-CD3 interaction; TAMRA-labeled TCR probe fluorescence, biochemical; AID 651800; hit rate 0.37% among 360,000; inhibition, % at 9.4 µM; in the data active means inhibition above about 19%;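 further: recombinant mutant TCR 2C K166C tagged with TAMRA read by polarization; 0% = receptor in buffer alone and 100% = receptor with positive control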
# LEDGF integ inh: blocks HIV-1 LEDGF/p75-dependent DNA integration; TR-FRET IN-LEDGF/p75 DNA integration, Eu/Cy5; inhibition, % at 3.7 µM; hit rate 0.64% among 370,000;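 active means inhibition above the screen-wide mean plus 3 SD, cut at about 13% in these data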;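 further: signal is the Cy5 over europium emission ratio at 671 and 618 nm; 0% = plate median of compound wells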
# Rin1 Abl conf: Rin1-Abl interaction inhibition confirmation; TR-FRET Rin1-Abl binding, purified proteins; shares compounds with Rin1 Abl inh; hit rate 49% among 1,300; AID 602124; inhibition, % at 7.35 µM
# GFP quencher: counter-screen for Rin1-Abl inhibitors: GFP fluorescence quenchers; inhibitors/quenchers counterscreen; shares compounds with Rin1 Abl inh; inhibition, % at 6.75 µM; hit rate 8.5% among 1,300;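 further: ABL1-eGFP fusion protein alone without its partner RIN1-SBP; 0% = protein with vehicle and 100% = wells lacking protein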
# GFP quench dose: counter-screen for Rin1-Abl inhibitors: GFP quenchers, dose response; shares compounds with Rin1 Abl inh; GFP fluorescence interference/quenching counterscreen; IC50, µM; 230 tested, under 10 active; AID 602182; call rule not given here;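 further: ABL1-eGFP fusion protein alone without its RIN1 binding partner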
# * hit, by the source's call; . = no result shown; ! = not confirmed by another sample. Rows were chosen to be rich in hits. Some 2% of all compounds tested hit in one or more screens of this group. Unless noted, no stated cut-off is given here; in the data, active means inhibition above about 6.5%; inactive means the rest.
SMILES,MBD2 DNA inh,Rin1 Abl inh,UHRF1 MBD2 ctr,TCR CD3 inh,LEDGF integ inh,Rin1 Abl conf,GFP quencher,others
CCOc1ccc(-c2nnc(N3CCOCC3)c3ccccc23)cc1,-4.8,12.0*,0.9,0.1,-1.3,6.7*,-0.7,
O=C(NCc1ccc(F)cc1)c1cc(C2CCCCN2S(=O)(=O)c2ccc(F)cc2F)on1 (stereo not drawn),4.3,0.3,-1.7,5.4,4.8,.,.,
COc1ccc(C)cc1-n1nnnc1SCC(=O)NC1CCS(=O)(=O)C1 (stereo not drawn),-4.2,5.7,-2.2,4.0,3.3,.,.,
C=CCc1ccccc1OCC(O)CN1CCN(c2ccccc2OC)CC1 (stereo not drawn),-2.0,7.4*!,1.6,3.3,-2.1,-0.8,-0.3,
COc1ccc(NS(=O)(=O)c2ccc(C)c(C(=O)NNC(=O)c3ccccc3O)c2)cc1,4.5,-0.7,1.8,5.4,-14.0,.,.,
COc1ccc(NC(=S)N2CCN(C/C=C/c3ccccc3)CC2)cc1,-3.3,9.3*,-5.3,5.7,-0.9,-1.0,-1.2,
CCOC(=O)C1CCN(Cc2oc(CO)cc(=O)c2O)CC1,0.1,14.4*,0.5,-0.5,-1.6,-0.8,0.3,
CC(=O)c1sc(NS(=O)(=O)c2ccc(C)cc2)nc1-c1ccccc1,0.7,-2.1,-0.7,8.9,-1.5,.,.,
Cc1ccc(N2CC(C(=O)Nc3cccc(S(=O)(=O)N4CCOCC4)c3)CC2=O)cc1 (stereo not drawn),0.6,-1.8,0.8,-1.1,3.6,.,.,
COc1cc(C(=O)Nc2ccc(S(=O)(=O)N3CCOCC3)cc2)c([N+](=O)[O-])cc1OC,-2.0,11.1*,1.8,0.5,-4.8,0.4,0.0,
CC(=O)Nc1ccc(CNc2nc3cc(-c4ccsc4)sc3c(=O)n2C)cc1,-1.6,-5.3,1.0,2.5,-0.2,.,.,
COc1ccc(CNC(=O)C2=C(C)C(=O)OC23CCC(C)CC3)cc1 (stereo not drawn),-0.1,7.4*,-1.9,4.8,0.3,0.5,2.2,
C[C@H](CO)N1C[C@H](C)[C@@H](CN(C)S(=O)(=O)c2ccc(F)cc2)Oc2ccc(NC(=O)Nc3ccccc3)cc2C1=O,-3.1,3.1,-4.3,2.3,-2.0,.,.,
Cc1ccc2nc(-c3ccco3)c(Cc3ccccc3)n2c1,-5.3,0.9,7.4,4.0,-1.6,.,.,
Cc1ccc2cc(NC(=O)CC(CC(=O)O)c3ccccc3)ccc2n1 (stereo not drawn),-1.7,8.6*,-1.9,-4.1,3.6,1.2,-1.2,
CN(CCC#N)C(=O)COC(=O)c1ccc2c(=O)n3c(nc2c1)CCC3,-1.2,1.8,1.8,3.5,-10.0,.,.,
COc1ccc(S(=O)(=O)N2CCCC2)c(Cl)c1Cl,7.9,9.9*,5.3,6.0,1.8,-1.2,-0.9,
c1ccc2c(c1)c1cccc3ccc4cccc2c4c31,0.9,8.2*,0.2,-0.6,2.8,4.0,-0.3,
CCOc1ccc(C(C(=O)NCC2CCCO2)N(C(=O)c2snc(C(N)=O)c2N)c2ccccc2F)cc1 (stereo not drawn),1.0,8.5*,0.6,-5.6,9.9,11.0*,0.0,
Cc1c(C(=O)N2CCCCCC2)oc2ccccc12,6.2,6.6*,3.1,2.8,-0.4,0.8,-1.1,
CN(Cc1cnccn1)C(=O)C1CCC(=O)N(CCc2ccccc2)C1 (stereo not drawn),-0.8,24.8*,3.0,2.5,1.2,29.4*,1.3,GFP quench dose=>67.5
O=C(Cc1ccc(NC(=O)C2CCN(C(=O)C3CCC3)CC2)cc1)Nc1ccc(C(=O)N2CCOCC2)cc1,-7.6,22.7*,2.3,-13.1,4.7,20.7*,0.1,GFP quench dose=>67.5
Oc1ccc(/C=N/Nc2nccnc2Cl)c(O)c1,3.4,1.3,-1.6,-4.3,-4.4,.,.,
COCCNC(=O)c1cc(-c2ccccn2)nc2ccc(S(=O)(=O)N3CCC(C)CC3)cc12,0.8,17.0*,1.5,-5.1,0.3,-2.0,-1.1,
CN1Cc2nnn(CC3CCCCC3)c2-c2ccccc2S1(=O)=O,0.5,.,2.5,.,3.8,.,.,
O=C(OCCCOC(=O)c1ccc(O)cc1)c1ccc(O)cc1,-3.1,19.5*,1.7,-2.1,0.2,16.8*,0.4,
